This is an account of results in ChEMBL document CHEMBL4513216, “Probing the Open Global Health Chemical Diversity Library for Multistage-Active Starting Points for Next-Generation Antimalarials” (ACS Infect Dis, 2020).

Hit rate of the full screen: of about 65,000 compounds, about 2,100 (3.2%) showed an effect of 50% or more. The median lay at about -52%. The full list was thinned out, with strong results kept by preference.

This test deals with Plasmodium falciparum. The experiment in a line: Screen against P. falciparum Asexual Blood Stage (ABS), at 5uM. Format: functional, Dd2. As to conditions: tested at 5 uM.
On to `Cc1cccc(CN2Cc3ccnn3CC(COCC3CC3)C2)n1` (stereo not drawn), for which the INHIBITION is on record as -11.3%.

In the case of `Cc1cc(N(C)C)nc(N(C)Cc2csc(C)n2)n1`, the INHIBITION is given as 51.4%.

Turning to `Cc1cc(C(N)=O)nc(C2(C)CCCN2Cc2cnn(C)c2C)n1` (stereo not drawn), the INHIBITION is listed as -80.5%.

For the compound `Fc1ccc(CC2CCN(Cc3cscn3)CC2)cc1`, the INHIBITION came out at 50.7%.

Turning to `Cc1cc(CN2CCCCC2Cn2cncn2)no1` (stereo not drawn), the INHIBITION stood at 57.3%.

As for `O=C1CC2(CCN(Cc3ncc[nH]3)CC2)CN1Cc1cc(F)cc(F)c1`, the INHIBITION is recorded as -147%.

Regarding `C[C@@H]1CN(C2(C(=O)N3CCOCC3)Cc3ccccc3C2)C[C@H](C)O1`, the INHIBITION is on record as -22.3%.

On to `c1cc(CN2CCCC3(COCCN(Cc4c[nH]nn4)C3)C2)cs1` (stereo not drawn), for which the INHIBITION worked out at 27.7%.

In the case of `COc1ccccc1C(=O)N1CC(=O)N(C2CCCCC2)CC(O)C1` (stereo not drawn), the INHIBITION is -37%.

As for `COc1c(CNCc2ccccc2CO)c(C)nn1C`, the INHIBITION was -2.62%.

`Cc1c(C(=O)O)cnn1-c1ccc(-c2nc(C(C)(C)C)no2)cn1`: the INHIBITION is given as -116%.

Consider `CCOc1cccc2c1OCC(=O)N(c1ccc3c(c1)OCCO3)C2`, for which the INHIBITION is recorded as -105%.

Regarding `COc1ccc(CN2CCc3sccc3C2C)cc1CN1CCOCC1` (stereo not drawn), the INHIBITION is reported as 56.1%.

On to `COc1ccc(C2CCCN2C(=O)NCCn2ccnc2)cc1OC` (stereo not drawn), for which the INHIBITION is given as -189%.

Turning to `c1ccc(CN2CCn3c(Cn4cncn4)cnc3C2)nc1`, the INHIBITION worked out at -53.9%.

Consider `CN(Cc1ccccc1)c1ncccc1CNC1CCSCC1`, for which the INHIBITION was 26.2%.

For `CCC(CN1CCCC1)n1cncc1-c1cnn(-c2ccccc2)c1` (stereo not drawn), the INHIBITION turned out to be 56.2%.

As for `OC(CNC1CCOCC1)c1ccc(Cl)c(F)c1` (stereo not drawn), the INHIBITION amounted to 50.9%.

Consider `Cn1nc(COCC2CC2)c2c1CCN(Cc1cccs1)C2`, for which the INHIBITION is reported as -41.4%.

On to `CN(Cc1noc(C2CC2)n1)C1CCN(Cc2nnc(C3CC3)o2)C1` (stereo not drawn), for which the INHIBITION is listed as -122%.

Take `Cc1nc(-c2cccnc2)ncc1C(=O)N1CCC(C(C)N(C)C)CC1` (stereo not drawn): the INHIBITION is recorded as -79.6%.

For `Cc1ccc2c(c1)OCCCC2NCc1nccn1Cc1ccccc1` (stereo not drawn), the INHIBITION was -13.4%.

With `CN1[C@@H]2CC[C@H]1CN(C(=O)c1nnc3n1CCCCC3)CC2`, the INHIBITION came to -58.6%.

Turning to `CCN1CCC(CNC(=O)C2(c3cccc(C)c3)CC2)C1` (stereo not drawn), the INHIBITION is reported as 0.0435%.

For `CC(C)N1CCCN(c2nc(-c3cccnc3)nc3c2cnn3C)CC1`, the INHIBITION is on record as 43.8%.

As to `COc1ccccc1OCC(=O)NS(=O)(=O)c1ccc(Br)s1`, the INHIBITION was -26.8%.

In the case of `Cc1nnc(NCc2ccccc2Cl)c(C#N)c1C`, the INHIBITION was 6.46%.

For `Cc1cc(CN(C)C(C(=O)O)c2ccc(C(C)(C)C)cc2)on1` (stereo not drawn), the INHIBITION is -96.1%.

With `CC(C)CN1C(=O)C2(CCN(CC3CCOCC3)C2)c2ccccc21` (stereo not drawn), the INHIBITION is recorded as 39.6%.

Regarding `Cc1nn(C)c2c(N3CCN(C(=O)C4CCCO4)CC3)ncnc12` (stereo not drawn), the INHIBITION is reported as 9.5%.

`Cc1cc(-c2cnc(N3CCC(O)CC3)nc2C(C)C)on1`: the INHIBITION was 13.7%.

Regarding `CCOCCCNC(=O)c1cc(C)nc(N2CCCCC2)n1`, the INHIBITION was -133%.

In the case of `O=C1CC(NCc2ncc[nH]2)CN1CCc1cccc(Cl)c1` (stereo not drawn), the INHIBITION is -17.4%.

For `Cc1ccccc1C(C)N(C)Cc1nc2c(cnn2C)c(=O)[nH]1` (stereo not drawn), the INHIBITION is on record as -198%.

Take `COCC(=O)NC(c1ccc(Cl)cc1)C(F)(F)F` (stereo not drawn): the INHIBITION was 7.67%.

For `COc1cc(C)sc1C(=O)NCCC(=O)N(C)c1ccccc1`, the INHIBITION was 33.9%.

Consider `O=C(CCC(=O)N1CCCC1c1cccs1)N1CCc2sccc2C1` (stereo not drawn), for which the INHIBITION is listed as -117%.

Take `O=C(NC1CC1)N1CCc2ccc(=O)n(CCN3CCCC3)c2CC1`: the INHIBITION is -113%.

On to `CN(C)S(=O)(=O)N1CCCC(c2cccc(Cc3ccc(F)cc3)n2)C1` (stereo not drawn), for which the INHIBITION is -107%.

As to `Cc1cccc(COC[C@@]23CCC[C@@H]2CN(S(=O)(=O)N(C)C)C3)n1`, the INHIBITION was -12.3%.

In the case of `CCn1nc(C)c2c1cnn2CCNS(=O)(=O)c1cccs1`, the INHIBITION is -54.4%.

On to `Cc1cc(NC(=O)CN2CCCC2Cn2nc(C)nc2C)n(C)n1` (stereo not drawn), for which the INHIBITION is reported as -142%.

Turning to `COCC(=O)N1CCC(C(=O)c2cc(C)cnc2N)CC1`, the INHIBITION was -65.6%.

Turning to `O=C(c1occc1CN1C(=O)Cc2ccccc21)N1CCCCCC1`, the INHIBITION is 3.14%.

Consider `Cc1cc(-c2cnc(N3CCN(C)CC3)nc2-c2ccc(C)s2)on1`, for which the INHIBITION is listed as -24%.

With `Cc1cc2n(n1)CC(CNCc1ccc(-n3cccn3)cc1)CN2` (stereo not drawn), the INHIBITION is given as 53.4%.

Regarding `Cc1nc2c(c(N(C)Cc3ccccc3-n3cccn3)n1)CCNCC2`, the INHIBITION is on record as -3.02%.

Regarding `COc1ccc(NC2(C(=O)N3CCn4cncc4C3)CCCC2)cc1`, the INHIBITION was -27.6%.

For `CSCC(=O)NC1CCN(C(C)c2ccccc2)CC1` (stereo not drawn), the INHIBITION is -27.6%.

As to `Cc1cccc2c(CCNC(=O)[C@H](N)c3ccccc3)c[nH]c12`, the INHIBITION was found to be 61.2%.

With `COc1ccccc1CN1CCCC2(Cc3ccccc3CNC2=O)C1` (stereo not drawn), the INHIBITION came to 54.5%.

Turning to `CNc1nc(N2CCN(CC=C(C)C)C(CCO)C2)nc2c1CCC2` (stereo not drawn), the INHIBITION is -7.97%.

With `O=C(COc1ccc2c(c1)CCC2)NS(=O)(=O)c1cccnc1`, the INHIBITION came out at 51.8%.
